# Compounds with a hit are over-represented: about 0.64% of the library has one in this group of screens.
# ERp5 inh = inhibitors of ERp5-driven insulin aggregation, primary screen, biochemical, turbidity, absorbance 650 nm, single point; Protein disulfide-isomerase A6 (Homo sapiens), Q15084; 90 min; inhibition, % at 9.99 µM; actives 0.05% (n = 350,000); AID 651711, 2012;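 active means mean replicate inhibition above about 25%, with every replicate also reaching it, limit read from the data, passing the limit was not always enough; inconclusive means only one of those two criteria met; inactive means neither criterion met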
# Target sequence (Q15084 whole entry, looked up): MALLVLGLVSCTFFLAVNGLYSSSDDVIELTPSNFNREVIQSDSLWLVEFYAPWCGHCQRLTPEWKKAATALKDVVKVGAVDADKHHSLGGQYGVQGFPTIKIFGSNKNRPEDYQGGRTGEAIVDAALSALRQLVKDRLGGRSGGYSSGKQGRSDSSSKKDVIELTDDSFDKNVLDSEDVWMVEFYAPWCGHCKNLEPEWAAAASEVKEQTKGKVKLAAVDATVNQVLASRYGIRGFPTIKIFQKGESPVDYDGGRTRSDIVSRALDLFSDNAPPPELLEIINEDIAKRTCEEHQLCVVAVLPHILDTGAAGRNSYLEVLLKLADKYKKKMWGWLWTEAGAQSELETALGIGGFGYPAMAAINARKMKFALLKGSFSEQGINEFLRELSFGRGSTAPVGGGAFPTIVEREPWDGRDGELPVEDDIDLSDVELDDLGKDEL
# PDI inh = inhibitors of human PDI, primary screen, biochemical, turbidity, single point, plate reader; PDI insulin aggregation turbidity, A650, 90 min; inhibition, % at 10 µM; actives 0.052% (n = 350,000); AID 588391, 2011;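 active means mean inhibition across replicates of 30% or more, whatever share of single replicates reach that level; inconclusive means mean inhibition below 30% while every single replicate reaches 30%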
# PvdQ acylase = P. aeruginosa PvdQ acylase inhibitors, primary screen, biochemical, fluorescence, plate reader and imaging, single point; PvdQ acylase [Pseudomonas aeruginosa LESB58]; purified PvdQ acylase; inhibition, % at 10 µM; actives 0.063% (n = 340,000); AID 488965, 2010; in the data active means inhibition above about 30%, passing the limit was not always enough; inconclusive means no clear call, values can overlap the other calls;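 further: 0% = vehicle neutral wells and 100% = reference inhibitor wells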
# Vif inh = HIV Vif self-association inhibitors, primary screen, imaging, HEK293T, single point. inhibition, % at 7.49 µM. HEK293T cells, Vif self-association by quenched fluorescence, 24 h. AID 602346, 2012. actives 0.35% (n = 340,000); in the data active means inhibition above about 50%, passing the limit was not always enough; inconclusive means no clear call, values can overlap the other calls; inactive means below about 31%
# AI-2 QS modul = Vibrio harveyi AI-2 quorum sensing modulators, primary screen, JMH597 strain, luminescence/OD600 ratio. Vibrio harveyi JMH597 AI-2 luminescence/OD600 ratio, 9 h; hits give low values; strain lacks LuxN and CqsS sensors; 0 = neutral-control median. activity change, % at 7.5 µM. actives 0.4% (n = 300,000). AID 2094, 2009; in the data active means activity change below about -75%, passing the limit was not always enough; inconclusive means no clear call, values can overlap the other calls;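 further: luminescence divided by OD600 gain over 9 h not by final OD600 alone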
# * hit, by the source's call; ? = inconclusive; nt = no result given.
SMILES,ERp5 inh,PDI inh,PvdQ acylase,Vif inh,AI-2 QS modul
NC(CCc1ccccc1)c1csc(Nc2ccc(C(=O)c3ccccc3)cc2)n1 (stereo not given),-7.7,-4.4,nt,56.8*,nt
O=C(/C=C\c1ccco1)Nc1cc([N+](=O)[O-])ccc1F,nt,24.7,2.5,64.2*,1.7
O=C(NC1CCCCC1)[C@@H]1CC=C[C@@H]2CCN(C3CCCCC3)C(=O)[C@@H]21,3.7,7.1,5.6,52.6*,-0.6
C[C@H]1CCC(=O)N([C@H](CN=[N+]=[N-])Cc2ccccc2)CC1,4.7,1.4,5.5,59.3*,16.0
N#Cc1ccc(CSc2nnc(-c3ccncc3)o2)cc1,4.2,0.9,6.7,6.5,5.9
COc1ccc2c(c1)c(=O)oc1cc(OCC(=O)NCC3CCC(C(=O)O)CC3)ccc12 (stereo not given),4.5,nt,-9.7,55.1*,25.3
Oc1ccccc1Oc1ncc(Br)c(N2CCOCC2)n1,nt,13.9,-12.9,-3.3,6.9
COc1ccc(NC(=O)N(C)C[C@H]2Oc3ccc(NS(=O)(=O)c4ccc(OC)cc4)cc3C(=O)N([C@@H](C)CO)C[C@@H]2C)cc1,-4.0,nt,nt,nt,nt
Cc1ccc(Sc2ncccc2C(=O)O)cc1,nt,-9.3,15.0,-6.1,-79.6*
C[C@@H]1CN([C@@H](C)CO)C(=O)c2cc(-c3cccc(C#N)c3)cnc2O[C@@H]1CN(C)Cc1cncnc1,2.3,nt,nt,nt,nt
CCC(=O)N(C)C[C@H]1Oc2ncc(-c3ccc(C(=O)N(C)C)cc3)cc2C(=O)N([C@H](C)CO)C[C@H]1C,-5.3,nt,nt,nt,nt
O=C(CCCN1C(=O)c2ccccc2C1=O)Nc1nncs1,nt,-5.5,1.5,59.9*,15.5
Cc1occc1C(=O)N/N=C/c1sc(N2CCOCC2)nc1-c1ccccc1,-1.0,2.3,11.7,-3.4,22.8
Cc1noc(C)c1NC(=O)Nc1cccc2c1O[C@H](CN(C)S(=O)(=O)c1ccc(Cl)cc1)[C@@H](C)CN([C@H](C)CO)C2=O,26.0*,nt,nt,nt,nt
CC(=O)c1ccc(NC(=O)CSc2nc(C3CC3)nc3ccccc23)cc1,0.9,9.9,-3.1,51.0*,19.3
CCNC(=O)C[C@@H]1CC[C@@H]2[C@H](COc3ccc(NC(=O)c4ccc(C(F)(F)F)cc4)cc3C(=O)N2C)O1,1.4,nt,nt,nt,nt
Cc1cccc(NC(=O)/C(C#N)=C/c2cn(CC(=O)NCc3ccco3)c3ccccc23)c1C,nt,6.2,11.6,72.3*,2.3
Cc1nc(C)n(CC(=O)N2CCCC(C(=O)c3ccc(C(F)(F)F)cc3)C2)n1 (stereo not given),?,-17.7,-5.2,95.8*,13.4
OCC1OC(n2cnc3c(NC4CCCC4)ncnc32)C(O)C1O (stereo not given),4.2,7.3,-7.7,?,0.0
COc1ccc(NC(=O)CNc2cccc(C#N)c2)cc1Cl,nt,-6.6,-8.3,5.7,-79.9*
Oc1ccccc1C1SC(c2ccccc2O)SC(c2ccccc2O)S1 (stereo not given),-0.7,-4.8,-1.7,59.5*,nt
CO[C@@H]1CN(C)C(=O)c2ccc(NC(=O)Nc3c(C)noc3C)cc2OC[C@@H](C)NC[C@@H]1C,5.0,nt,nt,nt,nt
Cc1ccccc1CN1C(=O)[C@@H]2Cc3c([nH]c4ccccc34)C(C)(C)N2C1=O,2.2,-2.1,-6.3,104.6*,19.1
O=C(O)c1ccc(NCc2ccc3c(c2)OCO3)cc1,nt,-2.6,-5.6,-2.3,-91.8*
CCOc1ccc(C(=O)N(CC)CC(=O)Nc2ccc3c(c2)OCCO3)cc1OCC,7.6,7.3,-18.6,-0.7,nt
C[C@H](CO)N1C[C@H](C)[C@H](CN(C)C(=O)Cc2ccncc2)Oc2cc(C#CC3(O)CCCC3)ccc2S1(=O)=O,-1.8,nt,nt,nt,nt
O=C(OCc1cc(Cl)ccc1OC(F)F)c1cncc(Br)c1,-0.2,3.9,-6.1,-2.2,51.1
CC(C)NC(=O)N(C)C[C@H]1OCCCC[C@@H](C)Oc2ccc(NC(=O)c3ccncc3)cc2C(=O)N([C@@H](C)CO)C[C@@H]1C,-1.5,nt,nt,nt,nt
